Values without a mark were called inactive. The source made the active and inactive calls.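 Rule for the calls, unless noted: active = thallium flux through the channel raised or lowered by more than 3 SD from vehicle-only wells, actives on both sides; inactive = the rest.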

For one test, the system named is F380Y. The test can be described thus: BK channel mutant inhibitors and activators – cell-based, U2OS BacMam, thallium flux, beta subunits, selectivity assay, profiling panel (AID 1259406).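 Note: initial slope of Thallos dye fluorescence rise after thallium is added; log ratio against the mean of 0.3% DMSO vehicle wells on the same plate.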 To be noted: U2OS BacMam BK variants, at 30 µM.
For a further test, the system named is F380Y/beta1. Described as above. To be noted: U2OS BacMam BK variants, at 30 µM.
For a further test, the system named is F380Y/beta2Delta. The description is as above. To be noted: U2OS BacMam BK variants, at 30 µM.
A further test concerns F380Y/beta4. Described as above. To be noted: U2OS BacMam BK variants, at 30 µM.
Test [1] concerns the target Calcium-activated potassium channel subunit alpha-1 (Homo sapiens) + Leucine-rich repeat-containing protein 26 (Homo sapiens) (UniProt Q12791+Q2I0M4). The description is as above. Conditions: U2OS BacMam BK variants, F380Y/Slo1WT/gamma1, at 30 µM.
Another test relates to R275C. The test is described as above. Conditions: U2OS BacMam BK variants, at 30 µM.
In a further test the test system is R275C/beta1. Described as above. Conditions: U2OS BacMam BK variants, at 30 µM.
A further test concerns R275C/beta2Delta. The description is as above. Conditions: U2OS BacMam BK variants, at 30 µM.
A further test has as its system R275C/beta4. The test is described as above. To be noted: U2OS BacMam BK variants, at 30 µM.
The next test has as its system R275C/Slo1WT/beta2. Described as above. To be noted: U2OS BacMam BK variants, at 30 µM.
The nature of test [2]: antimalarial activity against Dd2 strain (AID 2302;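 active = growth inhibition above 50% at the single 2 µM test dose, taken to imply half-maximal potency below 2 µM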;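 note: 0% = DMSO untreated growth and 100% = chloroquine plus artemisinin killed control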). Conditions: P. falciparum Dd2 in RBCs, LDH growth readout, 72 h; at 2 µM; stronger effect = higher value.
Test [3] can be described thus: human hepatoma cell viability loss – ATP luminescence, cytotoxicity control for P. falciparum antimalarial project, primary screen (AID 2303;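 active = inhibition above 50%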;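 note: 0% = DMSO wells and 100% = digitonin-killed cells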). Conditions: HepG2 viability, 24-48 h, at 10 µM, stronger effect = higher value.
The target of test [4] is L-lactate dehydrogenase (Plasmodium falciparum (isolate CDC / Honduras)) (UniProt Q27743). In words: PfLDH activity inhibition – cell lysate, 3D7 strain, counter-screen for P. falciparum growth inhibition project (AID 2304; call rule not given here;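 note: 0% = vehicle and 100% = reference inhibitor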). To be noted: P. falciparum 3D7 crude extract, LDH APAD/NBT absorbance; at 2 µM; stronger effect = higher value. On the technique in general: A counterscreen serves to expose hits that act by an unwanted route or on another target.

Test [5] is described as follows: inhibition of 3D7 malaria parasite growth – strain 3D7 (AID 2306; call rule not given here;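 note: 0% = DMSO wells and 100% = chloroquine plus artemisinin control wells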). Conditions: P. falciparum 3D7 erythrocytic growth, LDH absorbance, 72 h; at 2 µM; stronger effect = higher value.
For test [6], the target named is Protein kinase 7 (PK7), Plasmodium falciparum 3D7 (PF3D7_0213400) (UniProt Q7YTF7). In words: inhibition of Plasmodium PK7 catalytic activity – biochemical, TCAMS antimalarial set, Kinase-Glo luminescence (AID 1159587; call rule not given here). To be noted: recombinant PfPK7, Kinase-Glo ATP depletion luminescence. A general note: Kinase-Glo measures the ATP left after a reaction by luminescence.
Sequence of Protein kinase 7 (PK7), Plasmodium falciparum 3D7 (PF3D7_0213400) (Q7YTF7 1-343): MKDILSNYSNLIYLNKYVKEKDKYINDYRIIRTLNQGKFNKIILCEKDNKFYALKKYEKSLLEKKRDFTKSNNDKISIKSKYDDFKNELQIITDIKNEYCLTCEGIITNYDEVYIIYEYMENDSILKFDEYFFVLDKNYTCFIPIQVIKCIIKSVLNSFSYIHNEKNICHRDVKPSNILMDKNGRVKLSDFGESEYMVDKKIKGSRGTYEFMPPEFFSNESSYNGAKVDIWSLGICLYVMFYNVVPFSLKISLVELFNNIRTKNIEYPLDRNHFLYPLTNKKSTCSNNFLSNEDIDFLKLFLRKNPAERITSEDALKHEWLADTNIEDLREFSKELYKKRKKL

Sequence of Calcium-activated potassium channel subunit alpha-1 (Homo sapiens) + Leucine-rich repeat-containing protein 26 (Homo sapiens) (Q2I0M4 whole entry, looked up, one chain of several): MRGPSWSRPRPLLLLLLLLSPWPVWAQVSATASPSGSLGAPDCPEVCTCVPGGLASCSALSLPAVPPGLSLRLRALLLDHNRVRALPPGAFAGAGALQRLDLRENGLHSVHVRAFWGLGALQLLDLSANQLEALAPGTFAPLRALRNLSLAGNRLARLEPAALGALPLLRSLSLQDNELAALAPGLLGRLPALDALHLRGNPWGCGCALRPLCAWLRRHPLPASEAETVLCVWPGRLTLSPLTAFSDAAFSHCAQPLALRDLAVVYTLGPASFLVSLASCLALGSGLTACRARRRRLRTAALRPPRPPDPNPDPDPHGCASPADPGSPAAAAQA
Sequence of L-lactate dehydrogenase (Plasmodium falciparum (isolate CDC / Honduras)) (Q27743 whole entry, looked up): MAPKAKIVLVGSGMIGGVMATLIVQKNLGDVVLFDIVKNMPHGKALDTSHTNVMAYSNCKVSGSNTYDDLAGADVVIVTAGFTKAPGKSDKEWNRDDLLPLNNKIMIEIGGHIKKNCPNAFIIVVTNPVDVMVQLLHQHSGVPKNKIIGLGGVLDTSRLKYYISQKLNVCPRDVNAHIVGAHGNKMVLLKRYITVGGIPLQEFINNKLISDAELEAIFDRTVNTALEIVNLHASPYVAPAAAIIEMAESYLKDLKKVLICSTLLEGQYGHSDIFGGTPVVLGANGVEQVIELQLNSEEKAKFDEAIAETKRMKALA

With `CCOC(=O)c1ccc(-n2sccc2=O)cc1`, the log fold change Tl+ flux with F380Y is -0.0987; in the test with F380Y/beta1 it was 0.078; in the test on F380Y/beta2Delta, -0.0422; in the test on F380Y/beta4, -0.0664; in test [1] it was 0.0683; in the test on R275C, 0.0277. Besides, the log fold change Tl+ flux in the test on R275C/beta1 was 0.179 (active); in the test with R275C/beta2Delta, 0.113 (active); with R275C/beta4, 0.141 (active); with R275C/Slo1WT/beta2 it was 0.0482.
For the compound `CN(C1CCCCC1)S(=O)(=O)c1cccs1`, the log fold change Tl+ flux with F380Y is -0.0928; in the test with F380Y/beta1, -0.00759; with F380Y/beta2Delta, -0.0383; in the test with F380Y/beta4, 0.000313; in test [1], -0.00414; in the test on R275C it was -0.0438. Also, the log fold change Tl+ flux with R275C/beta1 was -0.00595; in the test with R275C/beta2Delta, -0.0535; in the test with R275C/beta4, -0.025; with R275C/Slo1WT/beta2, 0.0321.
`CC(=O)C(=CN(C)C)Sc1ccc(Cl)cc1`: the log fold change Tl+ flux in the test with F380Y is 0.0299; in the test on F380Y/beta1, -0.000152; in the test on F380Y/beta2Delta, 0.00502; in the test with F380Y/beta4, 0.000556; in [1] it was 0.0115; in the test on R275C, 0.0269. Moreover, the log fold change Tl+ flux in the test on R275C/beta1 was 0.0366; with R275C/beta2Delta it was 0.0244; in the test on R275C/beta4, 0.0484; in the test on R275C/Slo1WT/beta2, -0.0118.
For `CCN(CC)CCCOc1ccc(Nc2nccc(-c3c(-c4cccc(NC(=O)c5c(F)cccc5F)c4)nn4ccccc34)n2)cc1F`, the growth inhibition was 99% (active) in test [2] and 100% (active) in test [5]. Also, the inhibition (as a rule, the drop in the measured response relative to a control, in per cent) in test [3] is 86% (active); in test [4], -5%. The result in test [6] was inactive.
Regarding `N#Cc1cccc(CSc2ncnc(N)n2)c1`, the log fold change Tl+ flux is 0.00879 in the test with F380Y; 0.0215 in the test on F380Y/beta1; 0.00942 in the test on F380Y/beta2Delta; -0.00378 in the test with F380Y/beta4; 0.019 in test [1]; 0.0199 in the test on R275C. Further, the log fold change Tl+ flux in the test on R275C/beta1 was -0.0244; with R275C/beta2Delta it was 0.0122; in the test with R275C/beta4 it was 0.019; with R275C/Slo1WT/beta2, 0.00642.
For `O=S(=O)(Oc1ccc(F)cc1F)c1cccc(S(=O)(=O)Oc2ccc(F)cc2F)c1`, the log fold change Tl+ flux in the test on F380Y is -0.193 (active); in the test with F380Y/beta1, -0.0152; in the test on F380Y/beta2Delta it was 0.00173; in the test on F380Y/beta4 it was -0.485 (active); in test [1] it was -0.264 (active); in the test with R275C, -0.229 (active). Moreover, the log fold change Tl+ flux in the test with R275C/beta1 is -0.209 (active); in the test with R275C/beta2Delta it was -0.0138; in the test with R275C/beta4, -0.144 (active); in the test on R275C/Slo1WT/beta2, -0.0996.
Turning to `COC(=O)c1cnn(C(=O)Nc2c(C)cccc2C)c1C(OC)OC`, the log fold change Tl+ flux in the test on F380Y is -0.0549; in the test with F380Y/beta1, -0.00196; with F380Y/beta2Delta it was -0.0264; in the test with F380Y/beta4, -0.029; in test [1] it was 0.033; with R275C it was 0.02. Also, the log fold change Tl+ flux is -0.0504 in the test with R275C/beta1, -0.0443 in the test with R275C/beta2Delta, 0.00703 in the test with R275C/beta4 and 0.00968 in the test with R275C/Slo1WT/beta2.
Take `Cc1cc(C(=O)N2CCN(c3ncccc3C#N)CC2)no1`: the log fold change Tl+ flux in the test with F380Y is -0.0195; in the test on F380Y/beta1, 0.00841; in the test with F380Y/beta2Delta, -0.0191; in the test with F380Y/beta4, 0.032; in test [1], -0.00848; with R275C, 0.011. Besides, the log fold change Tl+ flux in the test with R275C/beta1 is 0.022; in the test on R275C/beta2Delta, 0.0483; in the test with R275C/beta4 it was 0.00374; in the test on R275C/Slo1WT/beta2, 0.00615.
Consider `CCOC(=O)c1ccc(NC(=O)CCC(=O)O)cc1`, for which the log fold change Tl+ flux is -0.0468 in the test with F380Y; -0.00176 in the test with F380Y/beta1; -0.0505 in the test on F380Y/beta2Delta; 0.0259 with F380Y/beta4; 0.0113 in test [1]; -0.00978 in the test with R275C. Further, the log fold change Tl+ flux in the test with R275C/beta1 was -0.00901; in the test with R275C/beta2Delta it was -0.0108; in the test on R275C/beta4, -0.0046; with R275C/Slo1WT/beta2, 0.0242.
Consider `O=C(NC(=O)c1ccccc1Oc1ccc(Cl)cc1Cl)Nc1cc(Cl)cc(Cl)c1`, for which the log fold change Tl+ flux was 0.0204 in the test on F380Y; 0.0216 with F380Y/beta1; -0.00408 in the test on F380Y/beta2Delta; -0.00832 in the test with F380Y/beta4; 0.0199 in test [1]; 0.0363 in the test on R275C. For the same compound, the log fold change Tl+ flux with R275C/beta1 is -0.0332; with R275C/beta2Delta, 0.00447; with R275C/beta4, 0.0362; in the test on R275C/Slo1WT/beta2 it was -0.00947.
Regarding `Oc1c(Cl)cc(Cl)cc1C=Nc1nccs1`, the log fold change Tl+ flux in the test on F380Y is 0.115 (active); in the test on F380Y/beta1, 0.153 (active); in the test on F380Y/beta2Delta it was 0.108 (active); in the test on F380Y/beta4 it was 0.105 (active); in test [1] it was 0.0431; in the test on R275C, -0.0362. Moreover, the log fold change Tl+ flux was 0.112 (active) with R275C/beta1, 0.0936 (active) in the test with R275C/beta2Delta, 0.0731 in the test on R275C/beta4 and 0.0241 in the test with R275C/Slo1WT/beta2.
Turning to `O=C(CN1c2ccccc2Sc2ccccc21)NN=Cc1ccco1`, the log fold change Tl+ flux with F380Y was 0.028; in the test with F380Y/beta1, 0.0239; in the test with F380Y/beta2Delta, -0.0113; in the test on F380Y/beta4, -0.113 (active); in test [1], 0.0102; with R275C it was -0.00994. Moreover, the log fold change Tl+ flux in the test with R275C/beta1 was 0.0301; in the test on R275C/beta2Delta, -0.0092; with R275C/beta4, 0.0737; in the test on R275C/Slo1WT/beta2, 0.032.
On to `O=C(O)CCSc1ccc2ccccc2c1`, for which the log fold change Tl+ flux in the test on F380Y was -0.00784; in the test with F380Y/beta1 it was 0.0347; in the test on F380Y/beta2Delta, -0.0447; in the test with F380Y/beta4, 0.0271; in test [1], -0.000304; in the test on R275C, 0.0461. Further, the log fold change Tl+ flux is 0.0425 in the test on R275C/beta1, -0.00975 in the test with R275C/beta2Delta, -0.0121 in the test on R275C/beta4 and 0.000781 in the test on R275C/Slo1WT/beta2.

The record behind these values is PubChem BioAssay.
